GalR3 antag: GalR3 antagonists in HEK293 cells, primary screen, cell-based, fluorescence readout | HEK293 GalR3-CNG cAMP membrane potential fluorescence; galR3 body fused to GalR1 C-terminus | inhibition, % at 3 µM | 0.44% of 360,000 active | AID 651719, 2012;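 active = inhibition above the screen-wide average plus 3 SD, cut at about 13% in these data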;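 also: forskolin and galanin both at EC90 stimulate the cells; cAMP rise reported by CNG channel membrane potential dye signal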
Target sequence (O60755 1-299 limits assumed): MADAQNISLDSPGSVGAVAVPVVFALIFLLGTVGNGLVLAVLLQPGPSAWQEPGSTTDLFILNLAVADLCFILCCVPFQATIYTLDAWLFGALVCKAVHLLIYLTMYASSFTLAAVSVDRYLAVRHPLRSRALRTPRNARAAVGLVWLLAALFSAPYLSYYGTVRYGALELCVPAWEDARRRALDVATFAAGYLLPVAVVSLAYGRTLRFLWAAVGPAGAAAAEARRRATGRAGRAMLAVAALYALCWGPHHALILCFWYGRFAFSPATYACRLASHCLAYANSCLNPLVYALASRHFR
SRC1 inh: SRC1 coactivator transcriptional activity inhibitors, primary screen, cell-based, luminescence; Nuclear receptor coactivator 1 (Homo sapiens), Q15788; HEK293 GAL4-SRC1 luciferase reporter; inhibition, % at 3.6 µM; 0.12% of 360,000 active; AID 588354, 2011;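 active = inhibition above the campaign mean plus 3 SD, with each screening campaign given its own cutoff, cut at about 60% in these data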
COUP-TFII inh: NR2F2 transcriptional activity inhibitors, primary screen, cell-based, luciferase reporter, HEK293T, luminescence; COUP transcription factor 2 (Homo sapiens), P24468; HEK293T NGFI-A luciferase reporter; inhibition, % at 8.6 µM; 0.7% of 370,000 active; AID 686940, 2013;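 active = inhibition above a per-plate cutoff, mean inhibition of test wells between control levels plus 3 SD, cut at about 38% in these data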;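 also: cells cotransfected with COUP-TFII expression vector driving the NGFI-A reporter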
Target sequence (P24468 whole entry, looked up): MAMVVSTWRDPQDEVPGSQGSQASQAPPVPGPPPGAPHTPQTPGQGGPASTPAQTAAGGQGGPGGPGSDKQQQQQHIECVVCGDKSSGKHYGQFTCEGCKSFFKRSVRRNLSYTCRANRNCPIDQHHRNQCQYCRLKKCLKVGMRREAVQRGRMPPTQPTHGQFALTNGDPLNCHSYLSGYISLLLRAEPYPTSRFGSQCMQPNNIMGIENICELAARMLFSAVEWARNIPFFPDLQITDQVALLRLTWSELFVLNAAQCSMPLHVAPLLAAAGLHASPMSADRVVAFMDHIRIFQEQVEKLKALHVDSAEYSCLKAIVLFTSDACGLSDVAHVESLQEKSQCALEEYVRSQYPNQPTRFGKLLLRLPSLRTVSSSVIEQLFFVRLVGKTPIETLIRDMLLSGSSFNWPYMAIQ
SRC3 inh: SRC3 coactivator transcriptional activity inhibitors, primary screen, cell-based, luminescence. HEK293 GAL4-SRC3 luciferase reporter. inhibition, % at 3.6 µM. 0.17% of 360,000 active. AID 588352, 2011;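 active = inhibition above a per-campaign cutoff, the mean of all compounds plus 3 SD, cut at about 60% in these data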;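 also: higher means less SRC3-driven luciferase light from the GAL4 reporter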
NR5A2 inv ag: LRH-1 (NR5A2) inverse agonists, primary screen, cell-based, luminescence, HEK293T, StAR-luciferase reporter; Nuclear receptor subfamily 5 group A member 2 (Homo sapiens), O00482; LRH-1 transfected, 24 h; inhibition, % at 3.6 µM; 0.13% of 360,000 active; AID 602396, 2012;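 active = inhibition above the mean inhibition of all tested compounds plus 3 SD, cut at about 73% in these data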
NCOA2 inhibitor: inhibition of GAL4-SRC2 driven luciferase reporter, primary screen, SRC2 inhibitor project, cell-based, luminescence; HEK293 GAL4-SRC2 luciferase reporter; 0.17% of 370,000 active; inhibition, % at 9 µM; Nuclear receptor coactivator 2 (Homo sapiens), Q15596;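 active = inhibition above the mean inhibition of all tested compounds plus 3 SD, set per campaign, cut at about 52% in these data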
GalR3 antag conf: GalR3 antagonist hit confirmation, cell-based, fluorescence, triplicate; HEK293 GalR3 CNG cAMP biosensor, membrane potential fluorescence; galR3 fused to GalR1 carboxy tail; challenged with forskolin and galanin at EC90; 59% of 1,600 active; shares compounds with GalR3 antag; inhibition, % at 3 µM; AID 652245, 2013;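 active = inhibition above the primary screen's cutoff, the mean inhibition of all screened compounds plus 3 SD, cut at about 13% in these data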
HEK-CNG parental: nonspecific cAMP agonists in parental HEK-CNG cells, counter-screen for GalR3 antagonist project, cell-based, fluorescence, high throughput. activation, % at 3 µM. HEK293-CNG parental cells, cAMP membrane potential fluorescence; normalised: DMSO wells 0%, forskolin wells 100%. 10% of 1,600 active. shares compounds with GalR3 antag; in the data active = activation above about 1.3%
Gal4-VP16 ctr: Gal4-VP16 luciferase reporter inhibitors, counter-screen for COUP-TFII antagonist project, cell-based, luminescence, HEK293 | shares compounds with COUP-TFII inh | inhibition, % at 8.5 µM | 25% of 2,500 active | AID 687007, 2013; in the data active = inhibition above about 13%
COUP-TFII conf: NR2F2 transcriptional activity inhibitors, confirmation, cell-based, luciferase reporter, HEK293, triplicate; 45% of 2,500 active; shares compounds with COUP-TFII inh; HEK293 NGFI-A luciferase reporter, luminescence; inhibition, % at 8.5 µM;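 active = mean inhibition over three repeats above a set limit taken from the earlier primary screen, cut at about 38% in these data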
Hits are given with their value; - = inactive; . = no result given; ! = not confirmed by another sample. An excerpt weighted towards active compounds, which were near 1.1% of everything screened.

SMILES | GalR3 antag | SRC1 inh | COUP-TFII inh | SRC3 inh | NR5A2 inv ag | NCOA2 inhibitor | GalR3 antag conf | HEK-CNG parental | Gal4-VP16 ctr | COUP-TFII conf
COC(=O)c1ccc(NC(=O)c2ccc(CN3CCOCC3)cc2)cc1 | 92 | - | 48 | - | - | - | - | - | - | -
CC(C)(C)OC(=O)N1CCC2CCN(S(=O)(=O)c3ccccc3)CC21 (stereo unspecified) | - | . | - | . | . | - | . | . | . | .
CCOC(=O)c1cc[n+](CC(=O)c2ccc(F)cc2)cc1 | 15 | - | - | - | - | - | - | - | . | .
CC(=O)Nc1ccccc1OCC(=O)c1cc(C)n(Cc2cccs2)c1C | 83 | - | 73 | - | - | - | 98 | - | - | 81
CCCCC(=O)NC(c1cccc([N+](=O)[O-])c1)c1ccc2cccnc2c1O (stereo unspecified) | - | - | - | - | - | - | . | . | . | .
COc1ccc(CCN(C)C(=O)Cc2ccc(-c3ccccc3)cc2)cc1OC | 35 | - | 48 | - | - | - | 63 | - | - | -
CC(=O)c1c(C)[nH]c(C(=O)COc2cc(C)ccc2C(C)C)c1C | 72.8 | - | 69.0 | - | - | - | 112.8 | - | - | 66.2
O=C(Nc1cccc(Br)c1)c1ccc(Cl)c(S(=O)(=O)N2CCOCC2)c1 | 88 | - | 59 | - | - | - | 100 | - | - | 57
CCc1c(C)nc2ncnn2c1NCCc1ccc(OC)cc1 | 15 | - | 58 | - | - | - | 59 | - | - | 52
Cc1nn(C)c(Cl)c1NC(=O)OCc1ccc(Cl)cc1Cl | 96 | - | 53 | - | - | - | 21 | - | - | -
CCCCCCCCn1c2c(c(=N)c3ccccc31)CCC2 | 44 | - | 90 | 78 | 84 | - | 62 | 11 | 13 | 73
CCOC(=O)C1=C(COC(=O)/C=C/c2ccc([N+](=O)[O-])cc2)NC(=O)NC1C (stereo unspecified) | - | - | - | - | - | - | . | . | . | .
CC(=O)C1(C(=O)NC2CCCC2)CC(c2ccccn2)=NO1 (stereo unspecified) | . | . | - | . | . | - | . | . | . | .
O=C(c1ccccc1)c1ccc(Cn2cc(-c3ccccc3)nn2)cc1 | 25 | - | 38 | - | - | - | 56 | - | - | -
CCOC(=O)c1ccc(NC(=O)c2ccc(CN3CCc4ccccc4C3)cc2)cc1 | 71 | - | 51 | - | - | - | 110 | - | - | 54
CC(CCCC(C)(C)O)NC(=O)c1cc(COc2ccc3ncccc3c2)on1 (stereo unspecified) | 15 | - | 60 | - | - | - | 50 | - | - | 48
Cc1nn(C)c(C)c1/C=C/C(=O)O | - | - | - | - | - | - | . | . | . | .
O=C(OCc1cn(Cc2c(F)cccc2F)nn1)N1CCCC1 | . | . | - | . | . | - | . | . | . | .
Cc1csc2ncnc(NC3CCN(Cc4ccccc4)CC3)c12 | 95.6 | - | 59.5 | - | - | - | 107.6 | - | - | 59.1
COc1cc(CC2COC(=O)C2(O)Cc2ccc(O)c(OC)c2)ccc1O (stereo unspecified) | 48 | - | 53 | - | - | - | - | - | - | -
C=CCOc1ccc(-c2nc3c(c(=O)[nH]c(=O)n3Cc3ccccc3)n2CCCOC)cc1 | - | - | - | - | - | - | . | . | . | .
O=C1C=C(c2c(O)ccc3ccccc23)c2ccccc2C1=O | 22.8 | - | 57.8 | - | - | - | 81.7 | - | 21.1 | 43.0
O=C(C1CCCN1S(=O)(=O)c1ccccc1[N+](=O)[O-])N1CCc2ccccc2C1 (stereo unspecified) | . | . | - | . | . | - | . | . | . | .
O=C1c2cc([N+](=O)[O-])cc3cc([N+](=O)[O-])cc(c23)C(=O)N1c1ccccn1 | . | - | - | - | - | - | - | - | . | .
CCCC(=O)NC(c1ccccc1)c1ccc2cccnc2c1O (stereo unspecified) | - | - | - | - | - | - | . | . | . | .
SMILES | GalR3 antag | SRC1 inh | COUP-TFII inh | SRC3 inh | NR5A2 inv ag | NCOA2 inhibitor | GalR3 antag conf | HEK-CNG parental | Gal4-VP16 ctr | COUP-TFII conf
O=S(=O)(NCC1CCCO1)c1ccc(-c2ccc(S(=O)(=O)NCC3CCCO3)cc2)cc1 (stereo unspecified) | 97 | - | 68 | - | - | - | 106 | - | - | 64
CN(CC(=O)Nc1cccc(S(=O)(=O)N2CCCC2)c1)CC(=O)Nc1ccc(F)c(F)c1F | - | - | - | - | - | - | . | . | . | .
COc1ccccc1CNc1ncc(-c2ccc(F)cc2)n1C | - | - | - | - | - | - | . | . | . | .
Cc1cc(CSc2ccccc2)ccc1NC(=O)c1ccc(CN2CCOCC2)cc1 | 106 | - | 63 | - | - | - | 122 | - | - | 61
CCNc1nc2c(c(=O)n(C)c(=O)n2C)n1Cc1ccc(Cl)cc1 | 22 | - | 53 | - | - | - | 71 | - | - | -
CCn1cc(CN(C)S(=O)(=O)c2ccc3ccccc3c2)c(C)n1 | 71 | - | 51 | - | - | - | 103 | - | - | 51
CCOc1ccc(CCNC(=O)c2c(C)nn(-c3ccccc3)c2Cl)cc1OCC | - | - | - | - | - | - | . | . | . | .
COc1ccc(NS(=O)(=O)c2ccc(N3CCCCC3)c(N)c2)cc1 | 82 | - | 56 | - | - | - | 105 | - | - | 43
CC(C)CN1C(=O)C[C@@]2(C(=O)N(C)c3ccc(NS(=O)(=O)C4CC4)cc32)C1c1ccccc1 (stereo partly specified) | . | . | - | . | . | - | . | . | . | .
CN(Cc1ccccc1)C1=CC(=[N+]2CCCC2)CC(C)(C)C1 | 58.9 | - | 72.5 | 62.6 | - | - | 65.3 | 2.3 | 15.3 | 64.3
COc1ccc(NS(=O)(=O)c2ccc(-c3coc(C)n3)cc2)cc1OC | 85 | - | 52 | - | - | - | 100 | - | - | 59
